Source: PubChem BioAssay (National Center for Advancing Translational Sciences (NCATS))
KDM5B inh = blocks human KDM5B histone demethylase activity; KDM5B demethylase, FDH-coupled NADH fluorescence (FDH is formaldehyde dehydrogenase); Potency, µM (doses to about 57.7 µM), most hits filed as inhibitors; Q9UGL1; hit rate 2.6% among 220,000; active means well fitted inhibition curve with a large enough effect; further: 0% is about no effect; nearly all actives have a fitted effect of over 70% in size
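qHTS format, multiple compound concentrations. Buffer 50 mM HEPES pH 7.5/0.01% Tween-20; 200 nM KDM5BΔAP final; 10 min compound preincubation; substrate-mix levels 12.5 µM peptide, 25 µM α-KG, 0.25 mM NAD⁺; 30 min RT; ΔRFU.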
* hit, by the source's call; i = inactive; + = active, no number. The full list was thinned out, with hits kept by preference. Potency means the concentration at half of the fitted maximal effect.

SMILES | KDM5B inh
CC(=O)c1cn(CC(=O)Nc2ccncc2)c2ccccc12 | i
Cc1ccc(-c2cc(-c3cccnc3)c3cncn3c2)cn1 | 35µM*
CCC(=O)N1CCc2ccc(C(=O)NC3CCCCC3)cc21 | i
CCCCN(C)C(=O)C1CCN(CC(C)c2ccccc2)CC1 (centres undefined) | i
Cn1nccc1CN1CCCC2(COc3ccccc3C(=O)N2)C1 (centres undefined) | 40µM*
CC(=O)Oc1c(-c2ccc(NC(=O)CC(C)C)cc2)c(-c2ccc(F)cc2)nn1-c1ccc(F)cc1 | 28µM*
COc1cccc(-c2ccc3c(n2)c(=O)ncn3CC2CC2)c1 | i
CCC(=O)N1CCC2(CC1)C(OC)C(=O)N2CC1CC1 (centres undefined) | i
COc1ccc(NC(=O)CN(C)C(=O)c2ccc(-c3ccc(Cl)cc3)o2)cc1 | i
O=C(Nc1ccccc1)N1CCc2nc(-c3ccc(Cl)cc3)nc(-c3ccccc3)c2C1 | i
CC1C(OC(=O)c2ccc(CS(C)(=O)=O)cc2)CC2CC1C2(C)C (centres undefined) | i
CC(=O)Nc1ccccc1NC(=O)CN1CCCC(C(N)=O)C1 (centres undefined) | i
CCOc1cccc(CNC2CC2)c1 | i
O=C(CSc1nc2nccnc2c(=O)n1CCc1ccccc1)Nc1ccccc1 | i
CCc1ocnc1C(=O)N1CCC(c2nnc(Cn3cncn3)n2C)CC1 | i
Cc1nc2scc(C)n2c(=O)c1S(=O)(=O)N1CCN(c2ccccc2)CC1 | i
O=C1CN(C(=O)COC(=O)COc2ccc(Cl)cc2Br)c2ccccc2N1 | i
CCOC(=O)NC(=O)COC(=O)[C@H](C)NC(=O)c1ccccc1 | i
c1ccc(CCN2CCNc3cc(Nc4ccc(N5CCOCC5)cc4)ncc3C2)cc1 | i
COc1ccc(-c2c(C)oc3cc(OCC(=O)N4CCC(C(N)=O)CC4)ccc3c2=O)cc1 | i
CSCCC(NS(=O)(=O)c1ccc2c(c1)oc(=O)n2C)C(=O)Nc1ccc(F)cc1 (centres undefined) | i
Cn1ccn2ncc(C(=O)N3CCC(N4CCCC(C(=O)N5CCCC5)C4)CC3)c12 (centres undefined) | i
Cc1ncsc1C(=O)N1CCNc2cnc(Nc3cccc(F)c3)nc2C1 | i
Cn1ccnc1C(NC(=O)Cc1n[nH]c(=O)c2ccccc12)c1ccc(F)cc1 (centres undefined) | i
O=C(CSc1ccc(Cl)cc1)Nc1ccc2c(c1)OCCCO2 | i
SMILES | KDM5B inh
O=C(Cc1c[nH]c2ncc(-c3cccc(CO)c3)cc12)NCc1cccnc1 | 32µM*
CSc1ncc(C(=O)Nc2ccccc2C)c(-c2ccccc2)n1 | i
Fc1c(F)c(C(F)(F)F)c(F)c(F)c1N/N=C/c1ccc(Br)cc1 | i
O=C(Nc1nn(Cc2ccccc2)c2cccc(N3CCOCC3)c12)C1CCC1 | 25µM*
Cn1cc(C(C(=O)O)N2CCN(c3ncccn3)CC2)c2cc(C(=O)O)ccc21 (centres undefined) | i
CCC(C)c1ccc(OCC(=O)Nc2ccc(OC)cc2)c(-n2cnnc2)c1 (centres undefined) | i
CCCN(CC(=O)NC(=O)Nc1ccccc1)Cc1ccc(C#N)cc1 | i
CCOc1ccc(-n2nnc(C(=O)Nc3cccc(C)c3C)c2N)cc1 | i
O=C(CSc1cn(CC(=O)N2CCCC2)c2ccccc12)Nc1ccc(C(F)(F)F)cc1 | i
CCC(C(=O)NCc1nnc2cc(-c3nc(C4CC4)no3)ccn12)c1ccccc1 (centres undefined) | i
Cc1ccc(S(=O)(=O)N2CCOCC2)cc1NC(=O)CSc1nc(C)c(C)n1C1CCCC1 | i
O=C(Nc1oc2ccc(Cl)cc2c(=O)c1-c1ccccc1)c1cccs1 | i
Cc1ccccc1-c1nc2scc(CCNC(=O)C(=O)Nc3cc(F)ccc3F)n2n1 | i
N#Cc1ccc(N2CCN(C(=O)CNC(N)=O)CC2=O)cc1 | i
COCCCNc1nc(-c2ccccc2O)nc2ccccc12 | i
COCCN(Cc1nccs1)C(=O)c1cnc(-c2ccccn2)[nH]c1=O | 11µM*
O=C(CSc1nc2ccccc2s1)Nc1ccc(F)c(F)c1 | i
COCC(=O)Nc1ccc(-c2noc([C@@H]3CCCN3Cc3ncc[nH]3)n2)cn1 | 40µM*
O=C(Cc1ccc(Br)cc1)N1CCN(c2cccc(Cl)c2)CC1 | i
Cc1ccc(-c2nc(CN3CCCC3c3cc(C)no3)co2)cc1 (centres undefined) | i
O=C(CCC1CCCN(S(=O)(=O)c2ccc(F)cc2)C1)NC1CC1 (centres undefined) | i
COCCN1CCN(Cc2ccc(C#N)cc2)CC1 | i
Cc1ccc(C)c(CN2CCN(c3nc4c(c(=O)[nH]c(=O)n4C)n3Cc3ccccc3F)CC2)c1 | i
O[C@]1(c2ccccc2)CCN(Cc2ccncc2)C[C@H]1N1CCCC1 | 6.3µM*
Cc1ccc(NC(=O)Cn2c(=O)cc(C(=O)N3CCCC3)c3ccccc32)cc1F | i
SMILES | KDM5B inh
COc1ccc(C2Cn3nnc(-c4nc(-c5cccc(F)c5)no4)c3CO2)cc1 (centres undefined) | i
COc1ccc(-c2noc([C@@H]3CCCN3C(=O)c3ccc(C)nc3)n2)cc1 | i
CC(=O)N1CCCC2(C1)CN(C)c1ccc(C(=O)NCCOc3ccccc3)cc12 (centres undefined) | 32µM*
C=C(C)Cn1c(SCCCCCC)nc2c1c(=O)[nH]c(=O)n2C | i
O=C1COc2ccc(-c3ccccc3)nc2CN1Cc1ccc(F)cc1 | i
CCN(c1ccccc1)S(=O)(=O)c1cccc(C(=O)Nc2ccc3oc(C)nc3c2)c1 | i
Cc1oc2c(c1C(=O)NCc1cccnc1)CN(Cc1ccc(F)cc1)CC2 | i
O=C(CCC1NC(=O)c2ccccc2NC1=O)NC1CCCCCCC1 (centres undefined) | i
CC(C)(C)c1ccc(-c2noc(-c3ncn4c3COC(c3ccc(F)cc3)C4)n2)cc1 (centres undefined) | i
CN(Cc1nc2ccccc2n1C(F)F)S(=O)(=O)c1cc(Cl)ccc1Cl | i
Cc1n[nH]c(C)c1C(C)N (centres undefined) | i
O=C(c1cccs1)N1CCN(c2nnc3ccccn23)CC1 | 22µM*
COc1cc(-c2noc(-c3ccc(S(=O)(=O)NC4CC4)o3)n2)ccc1OC(C)C | i
CNC(=O)c1cc2cc(-c3c(C)noc3C)nc(-c3cccc(CO)c3)c2o1 | 35µM*
O=C(Cn1c(=O)n(CCc2ccccc2)c(=O)c2sccc21)c1ccc(F)cc1 | i
CCOC(=O)N1CCC(Nc2ncncn2)CC1 | i
COc1ccc(C(=O)Oc2ccc3c(=O)c(Oc4ccc(C(C)(C)C)cc4)coc3c2)cc1OC | i
COc1nccnc1NC1CCN(C(=O)Cc2cccs2)CC1 | 32µM*
Cc1ccccc1C(=O)N(CCCN(C)C)c1nc2ccc(F)cc2s1 | i
CN1C[C@H](C(=O)N2CCN(c3ccccn3)CC2)C[C@H]1c1cccc(C(F)(F)F)c1 | 40µM*
O=C(c1cc(F)cc(Cl)c1)N1CCc2nc(-c3cccc(F)c3)[nH]c2C1 | i
COCCNc1ccc(-c2noc([C@@H]3CCCN3Cc3ccncc3)n2)cn1 | 28µM*
O=C(OCc1cc(-c2ccccc2)no1)c1cc(Cl)c[nH]1 | i
Cc1ccc(SCC(=O)NC2(C#N)CCCC2)nc1 | i
CSc1ccc(-c2noc(-c3ncn4c3COC(c3ccccc3Cl)C4)n2)cc1 (centres undefined) | 25µM*
